The list is not random: actives were taken first. Their share in the collection is about 4.6%.
tim23-1 inh: growth inhibitors of tim23-1 mutant yeast, primary screen, luminescence, uHTS; S. cerevisiae tim23-1 growth, BacTiter-Glo luminescence, 24 h; inhibition, % at 20 µM; 330,000 compounds, 1.3% hits; AID 463212, 2010;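 active means growth inhibition of the mutant yeast at or above 50%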;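 further: temperature-sensitive mutant grown at 25 °C; plate controls were DMSO-treated mutant yeast for no effect and medium wells lacking yeast for full effect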
NALP3 yeast inh: NALP3 inflammasome inhibitors in reconstituted yeast, primary screen, luminescence, uHTS | AID 2825, 2010 | Yeast reconstituted NLRP3/ASC/caspase-1, beta-gal luminescence, 24 h | 330,000 compounds, 0.39% hits | inhibition, % at 10 µM;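 active means inhibition of 50% or more; inactive means inhibition below 50%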;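 further: plate controls were induced DMSO wells for no effect and uninduced yeast grown without galactose for full effect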
SKKanGAS inh: S. pyogenes SKKanGAS growth inhibitors in kanamycin, primary screen, streptokinase expression inhibitor project, SKKanGAS strain, BacTiter-Glo luminescence | 6 h | inhibition, % at 7.5 µM | 300,000 compounds, 1.3% hits | AID 1662, 2009;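 active means mean replicate score, as percent of positive control median, at least 50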;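 further: strain carries kanamycin resistance gene driven by streptokinase promoter and grows in 40 µg/ml kanamycin; loss of luminescence reflects streptokinase promoter inhibition or plain growth inhibition; 0% = median of DMSO wells and 100% = positive control at its reference dose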
tim10-1 inh: growth inhibitors of tim10-1 mutant yeast, primary screen, luminescence, uHTS; S. cerevisiae tim10-1 ts strain growth, BacTiter-Glo, 24 h; inhibition, % at 20 µM; 330,000 compounds, 2.2% hits; AID 463190, 2010;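 active means inhibition of at least 40%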;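 further: mutant grown at 25 °C; 0% = DMSO wells with yeast and 100% = wells holding no yeast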
TIM10 inh: growth inhibitors of isogenic TIM10 control yeast, primary screen, counter-screen for tim10-1 yeast inhibitor project, luminescence, uHTS. S. cerevisiae TIM10 strain growth, BacTiter-Glo luminescence, 24 h. inhibition, % at 10 µM. 330,000 compounds, 1.4% hits. AID 463195, 2010;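 active means inhibition of 40% or more at the single tested concentration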;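 further: wild-type TIM10 isogenic control strain grown at permissive 25 °C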
PfHsp90 yeast 2: growth inhibition of PfHsp90-expressing yeast, primary screen, antimalarial PfHsp90 inhibitor project, S. cerevisiae, BacTiter-Glo luminescence, single point, set 2 | BacTiter-Glo ATP, 48 h; yeast lacking PDR1 and PDR3 efflux regulators | inhibition, % at 9.4 µM | 310,000 compounds, 0.32% hits | AID 504621, 2011;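 active means every replicate shows inhibition above about 80%, whatever the replicate mean, limit read from the data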;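 further: 0% = DMSO neutral controls and 100% = 20 µM radicicol positive controls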
Numbers without * were called inactive; · = no result given.

SMILES	tim23-1 inh	NALP3 yeast inh	SKKanGAS inh	tim10-1 inh	TIM10 inh	PfHsp90 yeast 2
COc1ccc(S(=O)(=O)N(C)C[C@H]2Oc3ccc(NC(=O)C4CC4)cc3C(=O)N([C@H](C)CO)C[C@@H]2C)cc1	10	19	·	12	1	3
CSc1ccc(S(=O)(=O)Nc2ccc(OCC(=O)N3CCOCC3)cc2)cc1	3	14	-3	9	16	13
Cc1cc(N2CCN(C(=O)c3ccco3)CC2)n2ncc(-c3ccccc3)c2n1	38	25	22	19	-11	124*
O=C1c2[nH]nc(-c3ccccc3O)c2C(c2ccc(F)cc2)N1Cc1ccco1 (configuration not stated)	32	8	18	36	-3	-35
O=C(COc1cccc(Cl)c1)Nc1ccccc1N1CCCCC1	21	23	66*	11	9	·
CC(C)Cc1csc(NC(=O)c2ccc(Cl)cc2)c1C(=O)O	27	2	74*	16	10	0
CC1CCN(S(=O)(=O)c2ccc(C(=O)N3CCCC3C(=O)O)cc2)CC1 (configuration not stated)	12	11	·	14	1	-7
COc1ccc(Cl)cc1/C=C1/C(=O)ON=C1C	17	7	3	22	-1	-1
O=C1S/C(=C\c2ccc(N3CCOCC3)o2)C(=O)N1Cc1c(F)cccc1Cl	21	37	0	34	23	97*
Nc1nnc(-c2cccc(F)c2)s1	-4	14	-4	-8	1	7
CCCCC(=O)Nc1ccccc1CC	12	-18	-8	17	8	6
CC(C)C[C@H](NC(=O)c1[nH]cnc1C(=O)N[C@@H](C)c1ccccc1)C(=O)OCc1ccccc1	-1	10	75*	17	2	5
Cc1ccc(CNC(=O)[C@H]2C[C@@H]2[C@H](NP(=O)(c2ccccc2)c2ccccc2)c2ccccc2)o1	20	10	2	15	4	-5
CCCCn1c(=O)[nH]c(=O)c2c1nc(CN(C)Cc1cccc(OC)c1OC)n2CCC	·	·	0	·	·	-13
COc1cc(/C=N/Nc2ncnc3sc4c(c23)CCC4)ccc1O	·	·	70*	·	·	1
O=c1c2ccccc2[nH]c2ccc(O)cc12	23	7	-10	-49	-8	-43
CC(C)(C=O)C1=CC(=O)c2ccccc2C1=O	·	·	·	·	·	106*
O=C(Nc1ccc(Nc2ccccc2)cc1)c1ccc(Cl)cc1Cl	5	25	4	-12	-13	·
Cc1ccc2nc(-c3cccc(NS(C)(=O)=O)c3)cc(-c3ccccc3)c2c1	35	2	33	12	17	100*
CC1(C)Cc2c(sc3[nH]c(=O)n(CC(=O)NCC4CCCO4)c(=O)c23)CO1 (configuration not stated)	13	16	6	-16	4	-5
O=C(Nc1nc(-c2ccc(-c3ccccc3)cc2)cs1)C1CCCO1 (configuration not stated)	35	26	64*	26	24	-25
Cc1cccc(COC(=O)CCCNC(=O)c2ccc(Cl)cc2)c1	13	35	·	-18	-27	93*
O=C(/C=C/c1cccc([N+](=O)[O-])c1)c1ccc([N+](=O)[O-])o1	·	·	86*	·	·	125*
O=C(NNC(=O)c1cc(-c2cccc(Br)c2)nc2ccccc12)c1csc(N2CCOCC2)n1	14	9	56*	0	10	·
CNC[C@@H](CC1CCCCC1)NC[C@H](CC(C)C)NCCc1cccc(C(F)(F)F)c1	-9	46	88*	-46	-9	-58
SMILES	tim23-1 inh	NALP3 yeast inh	SKKanGAS inh	tim10-1 inh	TIM10 inh	PfHsp90 yeast 2
COc1cccc(CNC(=O)COc2ccc(C(=O)c3ccccc3)cc2)c1	19	8	-6	12	22	-5
CC1CCCN(S(=O)(=O)c2ccccc2[N+](=O)[O-])C1 (configuration not stated)	11	11	-8	10	-6	-1
COc1ccccc1CNS(=O)(=O)CCNCCc1ccccc1	·	·	·	·	·	10
COc1ccc(-c2nnc(NC(=O)c3ccc(S(=O)(=O)N4COCC4(C)C)cc3)o2)cc1	8	5	89*	31	24	-15
CCOC(=O)C1=CN(Cc2ccco2)S(=O)(=O)N(CC)C1c1ccc(C(F)(F)F)cc1 (configuration not stated)	50	·	·	29	4	9
CN(c1nc2nonc2nc1NC1CC1)C1CCOC1 (configuration not stated)	8	3	-4	-3	0	20
O=C(Cn1cc(C(F)(F)F)ccc1=O)N/N=C/c1ccc(Cl)cc1	-6	11	-1	8	-11	-1
Cc1nnc(SCC2=C(C(=O)O)N3C(=O)C(NC(=O)Cn4nc(C(F)F)cc4C)C3SC2)s1 (configuration not stated)	6	-3	112*	4	9	-42
O=C(c1cc(-c2ccc(Cl)cc2)n[nH]1)N1CCc2ccccc2C1	28	-10	11	31	2	11
Cc1cccc(C)c1-n1c(SCC(=O)NCc2ccco2)nc2ccccc2c1=O	33	5	-3	23	14	9
CC(C)(C)CC(=O)N1CCC(c2nc3c(nnn3Cc3c(F)cccc3Cl)c(=O)[nH]2)CC1	10	-4	74*	12	20	-2
Cc1ccn2c(Nc3ccc4c(c3)OCO4)c(-c3ccccn3)nc2c1	19	41	97*	-25	11	18
COCCNc1c(-c2ccc(OC)cc2)nc2ccc(Cl)cn12	26	26	-4	31	12	-6
CCCOC(=O)c1ccc(Oc2cn[nH]c2-c2ccc(OCC)cc2O)cc1	35	3	78*	28	22	98*
O=C(Nc1ccc(Cl)cc1Cl)c1cc2ccccc2o1	7	17	-4	2	-12	-27
Cc1ccc(NC(=S)N(Cc2ccc(Br)cc2)Cc2ccc(C(=O)O)cc2)cc1C	23	21	53*	12	14	-14
COc1c(S(=O)(=O)NCCCn2ccnc2)ccc(Cl)c1Cl	-29	20	1	-10	-7	-3
CCN(CC(=O)NCc1ccc(F)cc1)C(=O)CN1CCN(c2cc(Cl)ccc2C)CC1	21	10	8	21	13	-15
CCC(C)[C@@H](NC(=O)OC(C)(C)C)c1nnc(S(=O)(=O)Cc2cccc(C)c2)o1 (some centres not stated)	·	·	-17	·	·	121*
CCCn1nnnc1NC(=O)c1ccc2ccccc2c1	-74	15	90*	2	7	-52
Oc1cccc2ccc(/C=C/c3c(F)cccc3Cl)nc12	9	11	74*	11	7	-29
COc1cccc(-n2c(SCC(N)=O)nnc2-c2c[nH]c3ccccc23)c1	-1	4	-2	0	-10	28
COc1ccc(-n2c(C)cc(C(=O)Cn3nc(C(=O)O)c4ccccc4c3=O)c2C)cc1	27	8	46	17	24	-5
Cc1nc2ccccc2c(C)c1CC(=O)N(C)CC(=O)Nc1cccc(F)c1	-2	14	2	-6	4	-25
